{
  "source": "PubChem BioAssay (Tox21)",
  "note": "Records with an inconclusive call do not appear. Active and inactive are the calls of the source. The call rests on the fitted dose curve. On the % scale 0 is the no-effect control and ±100 the full control effect; potency means the concentration at half of the fitted maximal effect.",
  "data": [
    {"biological_target": "Acetylcholinesterase (Homo sapiens) (UniProt P22303)", "sequence (P22303 whole entry, looked up)": "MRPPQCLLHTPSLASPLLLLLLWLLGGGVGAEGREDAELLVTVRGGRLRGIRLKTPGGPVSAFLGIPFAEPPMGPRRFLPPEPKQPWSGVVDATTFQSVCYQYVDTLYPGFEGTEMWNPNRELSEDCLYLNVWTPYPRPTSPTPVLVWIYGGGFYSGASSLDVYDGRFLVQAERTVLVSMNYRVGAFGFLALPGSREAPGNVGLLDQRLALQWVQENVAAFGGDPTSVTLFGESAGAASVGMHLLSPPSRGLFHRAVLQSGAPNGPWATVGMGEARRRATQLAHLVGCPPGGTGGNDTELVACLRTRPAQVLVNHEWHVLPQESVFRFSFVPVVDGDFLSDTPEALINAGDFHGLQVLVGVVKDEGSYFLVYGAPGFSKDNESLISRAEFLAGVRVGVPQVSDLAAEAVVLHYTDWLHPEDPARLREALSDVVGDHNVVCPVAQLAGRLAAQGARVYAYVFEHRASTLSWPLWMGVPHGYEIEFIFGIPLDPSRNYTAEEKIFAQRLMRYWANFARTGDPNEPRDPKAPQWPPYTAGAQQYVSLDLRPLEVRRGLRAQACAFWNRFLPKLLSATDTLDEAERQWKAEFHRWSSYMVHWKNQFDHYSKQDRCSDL", "test": "Acetylcholinesterase (AChE) small molecule antagonists: colormetric cell-based qHTS assay (AID 1347395); further: nearly all actives have a fitted effect of over 30% in size", "details": "SH-SY5Y cells AChE activity, colorimetric (Ellman); series mostly up to 115 µM; activity, negative = inhibition: at the top concentration", "source_text": "National Center for Advancing Translational Sciences [NCATS]\nDivision of Preclinical Innovation [DPI]\nU.S. Environmental Protection Agency [EPA]\nNational Institutes of Environmental Health Sciences [NIEHS]\nNational Toxicology Program [NTP]\nU.S. Food and Drug Administration [FDA]\nAcetylcholinesterase (AChE) is the primary cholinesterase in the body that hydrolyzes a key neurotransmitter, acetylcholine. Inhibition of AChE activity can lead to neurotoxicity. The known inhibitors include organophosphorous pesticides (OP), chemical warfare agents, drugs, and various phytochemicals.\nA homogenous cell-based assay using the Amplite Colormetric acetylcholinesterase assay kit (AAT Bioquest, Sunnyvale, CA) was used to evaluate the chemicals in the Tox21 10K library that inhibit AChE activity. The assay uses 5, 5-dithiobis-(2-nitrobenzoic acid) (DTNB) to quantify the thiocholine produced from the hydrolysis of acetylthiocholine by AChE from the SH-SY5Y cells.\nTox21 Assay Protocol Summary:\nFor the cell-based AChE assay, 2,000 SH-SY5Y cells in 4 uL/well were dispensed into black, clear-bottom 1536-well plates using a Multidrop Combi dispenser (Thermo Scientific, MA). The assay plates were incubated overnight at 37 C to allow cells to attach to the wells, followed by the transfer of 23 nL of compound or DMSO (vehicle control) by a Pintool Station (Wako Automation, CA). The plates were incubated for 30 min at 37 C and 5% CO2, followed by the addition of 4 uL of detection cocktail solution (DTNB, acetylthiocholine) into each well using a Flying Reagent Dispenser (Beckman Coulter, CA) and then 90 min incubation at 37 C.", "values": [
      {"molecule": "CC1(C)OC(=O)Nc2ccc(Br)cc21", "activity, negative = inhibition": "2.15% [at 52.9 µM] (inactive)"},
      {"molecule": "Cc1nc2n(c(=O)c1CCN1CCC(C(=O)c3ccc(F)cc3)CC1)CCS2", "Potency": "13.8 µM (active)"},
      {"molecule": "OCC(CO)n1cnc(-c2ccc(F)cc2)c1-c1ccnc(Oc2ccccc2)n1", "activity, negative = inhibition": "4.09% (inactive)"},
      {"molecule": "CC(O)COC(C)(C)C", "note": "(stereo not given)", "activity, negative = inhibition": "0.989% (inactive)"},
      {"molecule": "CC1CNCC(C)O1", "note": "(stereo not given)", "activity, negative = inhibition": "2.2% (inactive)"},
      {"molecule": "CCOC(=O)C(C)Oc1ccc(Oc2nc3ccc(Cl)cc3o2)cc1", "note": "(stereo not given)", "activity, negative = inhibition": "-1.5% (inactive)"},
      {"molecule": "Oc1ccc(-c2ccc(O)cc2)cc1", "activity, negative = inhibition": "1.15% (inactive)"},
      {"molecule": "O=S(=O)(c1ccccc1)c1ccc(Cl)cc1", "activity, negative = inhibition": "2.1% (inactive)"},
      {"molecule": "O=C1Nc2ccc(Cl)cc2[C@@](C#CC2CC2)(C(F)(F)F)O1", "activity, negative = inhibition": "-0.168% [at 52.9 µM] (inactive)"},
      {"molecule": "CC12CCC(C(=O)C1=O)C2(C)C", "note": "(stereo not given)", "activity, negative = inhibition": "-0.824% (inactive)"},
      {"molecule": "CCC(=O)/C=C/c1ccc(OC)cc1", "activity, negative = inhibition": "2.89% (inactive)"},
      {"molecule": "O=C(O)c1cc(=O)c2ccccc2o1", "activity, negative = inhibition": "-2.03% [at 52.9 µM] (inactive)"},
      {"molecule": "Cc1c(NC(C)C)c(=O)n(-c2ccccc2)n1C", "activity, negative = inhibition": "-7.31% [at 52.9 µM] (inactive)"},
      {"molecule": "CCCCCC(C)OC(=O)COc1ccc(Cl)c2cccnc12", "note": "(stereo not given)", "activity, negative = inhibition": "-0.0752% (inactive)"},
      {"molecule": "CCCC(CC)CCCCCCCN", "note": "(stereo not given)", "activity, negative = inhibition": "-1.22% (inactive)"},
      {"molecule": "CCN1CCN(c2cc3c(cc2F)c(=O)c(C(=O)O)cn3C2CC2)CC1", "activity, negative = inhibition": "0.656% [at 52.9 µM] (inactive)"},
      {"molecule": "COc1cccc(OC)c1C(=O)O", "activity, negative = inhibition": "0.37% (inactive)"},
      {"molecule": "Nc1ccc(F)c([N+](=O)[O-])c1", "activity, negative = inhibition": "9.76% (inactive)"},
      {"molecule": "CC(=O)OCCC(C)CC(C)(C)C", "note": "(stereo not given)", "activity, negative = inhibition": "-6.53% (inactive)"},
      {"molecule": "C=CC(=O)O", "activity, negative = inhibition": "-0.864% [at 52.9 µM] (inactive)"},
      {"molecule": "COC(=O)CC(C(C)=O)C(=O)OC", "note": "(stereo not given)", "activity, negative = inhibition": "0.124% (inactive)"},
      {"molecule": "COc1c(C)c2c(c(O)c1C/C=C(\\C)CCC(=O)OCCN1CCOCC1)C(=O)OC2", "Potency": "27.5 µM (active)"},
      {"molecule": "CC(=O)CC(N)=O", "activity, negative = inhibition": "1.31% (inactive)"},
      {"molecule": "Oc1ccc(Nc2ccccc2)cc1", "activity, negative = inhibition": "3.47% (inactive)"},
      {"molecule": "CCC1=C(C)CN(C(=O)NCCc2ccc(S(=O)(=O)NC(=O)NC3CCC(C)CC3)cc2)C1=O", "note": "(stereo not given)", "activity, negative = inhibition": "1.63% [at 52.9 µM] (inactive)"},
      {"molecule": "O=CC=C(c1ccccc1)c1ccccc1", "activity, negative = inhibition": "-1.27% (inactive)"},
      {"molecule": "CC1=C(CC=O)C(C)(C)CCC1", "activity, negative = inhibition": "3.15% (inactive)"},
      {"molecule": "CCOC(=O)[C@H](CCc1ccccc1)N[C@@H](C)C(=O)N1[C@H](C(=O)O)C[C@@H]2CCC[C@@H]21", "activity, negative = inhibition": "0.925% [at 52.9 µM] (inactive)"},
      {"molecule": "Oc1ccc(Cl)cc1C1CCCC1", "activity, negative = inhibition": "2% (inactive)"},
      {"molecule": "CC(C)CCOC(=O)CC(C)C", "activity, negative = inhibition": "-0.877% (inactive)"},
      {"molecule": "C=CC(C)(O)CCCC(C)CCCC(C)CCCC(C)C", "note": "(stereo not given)", "activity, negative = inhibition": "-1.66% (inactive)"},
      {"molecule": "CCOC(=O)CCc1ccccc1", "activity, negative = inhibition": "0.115% (inactive)"},
      {"molecule": "NC(=O)c1ccc(N)cc1", "activity, negative = inhibition": "-3.35% (inactive)"},
      {"molecule": "NCc1cccc(C2CCN(C(=O)c3ccc(C#Cc4ccccc4F)o3)CC2)c1", "activity, negative = inhibition": "3.07% (inactive)"},
      {"molecule": "CCCCC(CC)COC(=O)c1ccccc1O", "note": "(stereo not given)", "activity, negative = inhibition": "1.06% [at 52.9 µM] (inactive)"},
      {"molecule": "CN1C(=O)c2ccc([N+](=O)[O-])cc2C1=O", "activity, negative = inhibition": "-5.82% (inactive)"},
      {"molecule": "O=C(/C=C/c1ccccc1)OCCc1ccccc1", "activity, negative = inhibition": "-0.394% (inactive)"},
      {"molecule": "C[N+]12CCC(CC1)C(OC(=O)C(O)(c1ccccc1)c1ccccc1)C2", "note": "(stereo not given)", "activity, negative = inhibition": "2.51% [at 52.9 µM] (inactive)"},
      {"molecule": "CCCCCCOc1ccccc1C(N)=O", "activity, negative = inhibition": "-0.0717% [at 52.9 µM] (inactive)"},
      {"molecule": "CC(C)=CCCC(C)CCOC(=O)C(C)C", "note": "(stereo not given)", "activity, negative = inhibition": "-3.61% (inactive)"}
    ]}
  ]
}
